Test results reported in PubChem BioAssay AID1903 (Southern Research Specialized Biocontainment Screening …, 2009).
About 1,200 (0.39%) of roughly 310,000 compounds were called active. The rule behind the calls is not given here. These entries were drawn from the full list. Measured potencies and affinities stand elsewhere.

Target: Large T antigen (Simian virus 40) (UniProt P03070)
Assay: TAg ATPase/helicase activity blockers – biochemical (AID 1903)
Settings: SV40 large T antigen ATPase/helicase inhibition assay; at 20 µM; stronger effect = higher value

Large T antigen (Simian virus 40), sequence (P03070 whole entry, looked up): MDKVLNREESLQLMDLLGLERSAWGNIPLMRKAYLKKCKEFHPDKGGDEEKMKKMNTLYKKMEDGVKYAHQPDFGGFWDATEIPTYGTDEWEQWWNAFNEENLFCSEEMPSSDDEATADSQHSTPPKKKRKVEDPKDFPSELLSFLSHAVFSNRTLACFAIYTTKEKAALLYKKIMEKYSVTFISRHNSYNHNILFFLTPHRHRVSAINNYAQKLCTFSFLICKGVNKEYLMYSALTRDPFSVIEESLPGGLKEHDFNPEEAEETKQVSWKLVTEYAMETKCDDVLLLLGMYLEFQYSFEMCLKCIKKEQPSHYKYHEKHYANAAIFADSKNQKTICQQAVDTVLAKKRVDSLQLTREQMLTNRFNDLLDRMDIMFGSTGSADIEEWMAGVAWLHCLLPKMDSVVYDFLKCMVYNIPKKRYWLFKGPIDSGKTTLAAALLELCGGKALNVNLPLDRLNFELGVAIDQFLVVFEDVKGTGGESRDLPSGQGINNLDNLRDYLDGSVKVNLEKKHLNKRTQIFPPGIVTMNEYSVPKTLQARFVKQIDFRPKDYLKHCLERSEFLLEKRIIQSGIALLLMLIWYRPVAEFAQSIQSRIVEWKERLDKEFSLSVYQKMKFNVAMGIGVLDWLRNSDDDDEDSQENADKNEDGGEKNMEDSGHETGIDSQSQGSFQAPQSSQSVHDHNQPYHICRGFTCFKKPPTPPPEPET

inhibition, inactive:
Cc1ccc(-n2c(SCC(=O)OC(C)C)nnc2-c2ccncc2)cc1 9.08%
O=c1[nH]c2ccccc2c2ccccc12 11.7%
O=c1[nH]c2ccc(F)cc2[nH]c1=O 22.1%
Cc1cc(=O)c2ccccc2s1 23.3%
O=C1Nc2ccc(F)cc2C12SCCS2 -3.17%
CC(=O)N1CCN(c2cc(N3CCc4ccccc4C3)c(F)cc2[N+](=O)[O-])CC1 29.4%
COc1ccc(C(=O)O)cc1N1C(=O)Nc2ccccc2N1O 13.6%
O=C(NCc1cccs1)C1CC(O)CN1C(=O)Nc1ccccc1 (stereo not given) 3.53%
Nc1ccccc1Nc1nc2ccccc2[nH]1 26.5%
Nc1ccc(-c2nc3ccccc3[nH]2)cc1 6.85%
COc1ccc(CCNC(=O)c2cn(C)c3ccc(S(=O)(=O)N4CCOCC4)cc3c2=O)cc1OC 5.2%
C=CCNS(=O)(=O)c1ccc(OC)c(C)c1 1.44%
O=C(N/N=C/c1ccc([N+](=O)[O-])s1)C(O)c1ccccc1 (stereo not given) 4.11%
O=c1oc(/C=C/c2ccc([N+](=O)[O-])s2)nc2ccccc12 6.31%
CCN1C(=O)/C(=C/c2ccc(C)s2)NC1=S 11.9%
CN(C(=O)/C=C/c1ccc([N+](=O)[O-])s1)c1ccccc1 -0.18%
O=C(/C=C/c1ccc([N+](=O)[O-])s1)N1CCN(c2ccccc2)CC1 16%
CCCN1C(=O)/C(=C/c2ccc(C)s2)NC1=S 8.4%
CCCCc1c(C(=O)O)cc(OC)cc1C(=O)O 12.1%
O=C(CSc1nc(O)cc(=O)n1-c1ccc(Cl)c(Cl)c1)Nc1ccc(Cl)cc1Cl 28.9%
Cn1nccc1C(=O)N1CCC(Cc2ccccc2)CC1 11.7%
COC(=O)CC1C(=O)NCCN1C(=O)Nc1ccc(Cl)c(Cl)c1 (stereo not given) 4.47%
CCC(C)NC(=O)CCc1c(C)nc2c(c(C)nn2-c2ccccc2)c1C (stereo not given) 6.67%
CC(=O)c1c(C)oc2ccc(N(C(C)=O)S(=O)(=O)c3cccc4cccnc34)cc12 10.6%
FC(F)(F)c1ccc(Cl)c(NC2=NCCCCC2)c1 7.53%
CC(C)OC(=O)C(C(=O)C(F)(F)F)c1cc(NS(=O)(=O)c2ccc3ccccc3c2)c2ccccc2c1O (stereo not given) 15.1%
CCOc1cc(/C=N\n2nnnc2N)ccc1O 33.9%
COc1ccc(/C=N/n2nnnc2N)cc1OC 11.7%
COc1cc(/C=N/n2nnnc2N)ccc1OC(C)=O 12.9%
CCOc1ccc(/C=N/n2nnnc2N)cc1OCC 5.4%
